Reference: the supplement of paper PMC4840960
Structures can show the parent of a compound that is named as a salt. ± gives the standard deviation of the averaged measurements.

What follows are compounds tested on E18 rat cortical neuron-glia co-culture (assay: fiber score / MBP score (myelination specific beyond OL differentiation) (ratio); higher = more myelination-specific MBP alignment). Conditions: 1 µM; treatment time: 8 days (DIV5-DIV13).
Summary of the method: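 Papain-dissociated primary E18 rat cortical co-cultures, plated at 20,000 cells/well on poly-d-lysine/laminin 96-well plates, were exposed to library compounds at 1 or 5 µM in myelination medium between DIV5 and DIV13. Following fixation in 4 % paraformaldehyde, cultures were stained for MBP, Olig2 and DAPI, and four 10X fields per well were analysed in duplicate wells. Values are the ratio of fiber score (continuous MBP fiber length per Olig2+ nucleus) to MBP score (thresholded MBP area × intensity per Olig2+ nucleus).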

SMILES	fiber score / MBP score
Nc1nc2ccc(OC(F)(F)F)cc2s1 [Riluzole]	0.879
N[C@@H](Cc1cc(I)c(Oc2ccc(O)c(I)c2)c(I)c1)C(=O)O [Triiodothyronine]	0.895
CCCC1O[C@@H]2C[C@H]3[C@@H]4CCC5=CC(=O)C=C[C@]5(C)[C@H]4[C@@H](O)C[C@]3(C)[C@]2(C(=O)CO)O1 (some centres undefined) [Budesonide]	0.86
OCCN1CCN(CCCN2c3ccccc3Sc3ccc(Cl)cc32)CC1 [Perphenazine]	0.338
COc1c(N2CCNC(C)C2)c(F)cc2c(=O)c(C(=O)O)cn(C3CC3)c12 (centres undefined) [Gatifloxacin]	0.508
OC(CCN1CCCCC1)(c1ccccc1)C1CCCCC1 (centres undefined) [Trihexyphenidyl]	0.616
COCCCC/C(=N\OCCN)c1ccc(C(F)(F)F)cc1 [Fluvoxamine]	1.03
O=c1[nH]cc(F)c(=O)[nH]1 [5-Fluorouracil]	1.24
Cc1ncc([N+](=O)[O-])n1CC(C)O (centres undefined) [Secnidazole]	0.462
CO[C@H]1/C=C/O[C@@]2(C)Oc3c(C)c(O)c4c(O)c(c(/C=N/N5CCN(C)CC5)c(O)c4c3C2=O)NC(=O)/C(C)=C\C=C\[C@H](C)[C@H](O)[C@@H](C)[C@@H](O)[C@@H](C)[C@H](OC(C)=O)[C@@H]1C [Rifampicin]	0.964
CCCCCNC(=N)N/N=C/c1c[nH]c2ccc(OC)cc12 [Tegaserod]	0.56
CNC(=N)NCCC[C@H](N)C(=O)O	0.684
CCOC(=O)[C@H](CCc1ccccc1)N[C@@H](C)C(=O)N1Cc2ccccc2C[C@H]1C(=O)O [Quinapril]	0.878
Cc1[nH]c(=O)c(C#N)cc1-c1ccncc1 [Milrinone]	0.762
C=C1/C(=C\C=C2/CCC[C@]3(C)[C@@H]([C@H](C)/C=C/[C@@H](O)C4CC4)CC[C@@H]23)C[C@@H](O)C[C@@H]1O [Calcipotriene]	0.711
CN1CCN(C2=Nc3cc(Cl)ccc3Nc3ccccc32)CC1 [Clozapine]	0.395
CC(C)(C)NCC(O)c1cc(O)cc(O)c1 (centres undefined) [Terbutaline]	0.31
CN(CCOc1ccc(CC2SC(=O)NC2=O)cc1)c1ccccn1 (centres undefined) [Rosiglitazone maleate]	0.752 ± 0.037
CCN(CC)CCOc1ccc(C(=C(Cl)c2ccccc2)c2ccccc2)cc1 [Clomiphene]	0.64
COC(=O)Nc1nc2cc(C(=O)c3ccc(F)cc3)ccc2[nH]1 [Flubendazole]	0.494

SMILES	fiber score / MBP score
C=CCc1ccc(O)c(-c2ccc(O)c(CC=C)c2)c1 [Honokiol]	0.744
OC[C@H]1O[C@@H](Oc2cc(O)cc(/C=C/c3ccc(O)cc3)c2)[C@H](O)[C@@H](O)[C@@H]1O [Polydatin]	0.578
CC/C(=C(\c1ccccc1)c1ccc(OCCN(C)C)cc1)c1ccccc1 [Tamoxifen]	0.507
CN(CCCN1c2ccccc2CCc2ccccc21)CC(=O)c1ccc(Cl)cc1 [Lofepramine]	0.564
COC(=O)C1=C(C)NC(C)=C(C(=O)OC)C1c1ccccc1[N+](=O)[O-] [Nifedipine]	0.768
CS(=O)(=O)OCCCCOS(C)(=O)=O [Busulfan]	0.646
Oc1c(Cl)cc(Cl)c2cccnc12 [Chloroxine]	2.26
CC(=O)[C@H]1CC[C@H]2[C@@H]3CCC4=CC(=O)CC[C@]4(C)[C@H]3CC[C@]12C [Progesterone]	0.688
O=C1CCc2ccc(OCCCCN3CCN(c4cccc(Cl)c4Cl)CC3)cc2N1 [Aripiprazole]	0.301
CN(C)CCOC(C)(c1ccccc1)c1ccccn1 (centres undefined) [Doxylamine]	0.674
COC1=C(OC)C(=O)C(CCCCCCCCCCO)=C(C)C1=O [Idebenone]	0.848
C#C[C@]1(O)CC[C@H]2[C@@H]3[C@H](C)CC4=C(CCC(=O)C4)[C@H]3CC[C@@]21C [Tibolone]	0.647
CCCC(CCC)C(=O)O [Valproic Acid]	0.837
COc1ccnc(C[S+]([O-])c2nc3cc(OC(F)F)ccc3[nH]2)c1OC (centres undefined) [Pantoprazole]	0.86
CC[C@H]1OC(=O)[C@H](C)[C@@H](O[C@H]2C[C@@](C)(OC)[C@@H](O)[C@H](C)O2)[C@H](C)[C@@H](O[C@@H]2O[C@H](C)C[C@H](N(C)C)[C@H]2O)[C@](C)(O)C[C@@H](C)C(=O)[C@H](C)[C@@H](O)[C@]1(C)O [Erythromycin]	0.767
Nc1nc(=O)c2nc(CNc3ccc(C(=O)N[C@@H](CCC(=O)O)C(=O)O)cc3)cnc2[nH]1 [Folic acid]	0.994
CC(=O)O[C@]1(C(C)=O)CC[C@H]2[C@@H]3C=C(C)C4=CC(=O)CC[C@]4(C)[C@H]3CC[C@@]21C [Megestrol acetate]	0.588
CC(CN1c2ccccc2Sc2ccccc21)N(C)C (centres undefined) [Promethazine]	0.678
Cc1c(C(=O)NN2CCCCC2)nn(-c2ccc(Cl)cc2Cl)c1-c1ccc(I)cc1	0.94
